High-throughput results deposited in PubChem BioAssay by The Scripps Research Institute Molecular Screening Center.
In the library only some 1.1% were active in any assay of this set; here they are far more common.
HTR5A ag ctr = counter-screen for OPRM1-OPRD1 agonists: human HTR5A agonism. HTR5A agonist assay, luminescence, cell-based. activation, % at 9.3 µM. 340,000 tested, 0.61% active; in the data active = activation mostly above about 9.5%, no sharp cut-off; inactive = mostly below about 7.6%;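 also: 0% = cells with vehicle only and 100% = reference agonist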
Target sequence (P47898 whole entry, looked up): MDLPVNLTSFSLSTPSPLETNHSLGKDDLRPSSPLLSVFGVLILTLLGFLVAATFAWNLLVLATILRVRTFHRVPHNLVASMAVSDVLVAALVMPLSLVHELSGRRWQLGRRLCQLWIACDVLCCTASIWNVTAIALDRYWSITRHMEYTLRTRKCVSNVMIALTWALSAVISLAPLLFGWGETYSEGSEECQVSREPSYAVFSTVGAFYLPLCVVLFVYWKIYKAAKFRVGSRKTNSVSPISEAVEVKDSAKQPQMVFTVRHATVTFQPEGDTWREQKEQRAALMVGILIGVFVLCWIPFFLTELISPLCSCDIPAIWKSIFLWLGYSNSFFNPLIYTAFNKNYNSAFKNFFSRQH
OPRM1-OPRD1 inv = inverse agonist of human OPRM1-OPRD1 heterodimerization | 340,000 tested, 0.21% active | inhibition, % at 9.3 µM | P35372+P41143 | cell-based MOR-DOR heterodimer luminescence, inverse agonism; in the data active = inhibition above about 22%, passing the limit was not always enough;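 also: 0% = cells with DMSO and 100% = wells without cells with DMSO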
OPRM1-OPRD1 ag = OPRM1-OPRD1 heterodimerization agonism; P35372+P41143; cells, luminescence; activation, % at 9.3 µM; 340,000 tested, 0.3% active; AID 504326; in the data active = activation above about 18%;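 also: 0% = vehicle-treated cells and 100% = reference agonist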
HTR5A inv ag = HTR5A inverse agonism, opioid heterodimer counter-screen; AID 504634; P47898; HTR5A cell line, luminescence; inhibition, % at 9.3 µM; 340,000 tested, 0.083% active; in the data active = inhibition mostly above about 23%, no sharp cut-off; inactive = mostly below about 18%;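 also: 0% = cells with DMSO and 100% = no-cell wells with DMSO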
An asterisk follows results filed as active; i = inactive.

SMILES	HTR5A ag ctr	OPRM1-OPRD1 inv	OPRM1-OPRD1 ag	HTR5A inv ag
CCn1c(Cc2cccs2)nnc1SCC(=O)Nc1ccc(OC)c(OC)c1	9.7*	7	-1	-40
C=CCNc1nc(N(c2ccccc2)c2ccccc2)nc(-n2ccnc2)n1	12*	-17	4	3
CC1Nc2ncnc(N3CCN(c4ccccn4)CC3)c2N(Cc2ccccc2)C1=O (stereo not drawn)	-14	45*	-10	43*
CN(C)CCNC(=O)c1cc2c(s1)-c1ccc(Cl)cc1SC2	51*	-213	38*	-202
CCOC(=O)c1nnn(CC(=O)Nc2ccccc2)c1C(=O)OCC	-3	10	-2	-7
COc1ccc(-c2c(-c3ccc(OCC(=O)NN)cc3O)n[nH]c2C)cc1	6	3	-1	-4
Cc1cccc2c1NC(=O)C2(c1ccc(O)cc1)c1ccc(O)cc1	44*	i	124*	-107
CC1CCN(C(=O)CSc2nnc(CNC(=O)c3c(F)cccc3F)o2)CC1	0	10	-1	-9
Cc1ccc(OCCN(C)C(=O)CC2C(=O)NCCN2CC(C)(C)C)cc1 (stereo not drawn)	1	10	-2	-2
CC[C@H](C)[C@H]1CNC(=S)N1CC1CCN(CC2CCC(C)CC2)CC1 (stereo partly drawn)	-2	10	-2	5
CCn1c(N2CCN(S(=O)(=O)c3ccccc3C(F)(F)F)CC2)nc2ccccc21	13*	-12	2	-62
COc1cc([N+](=O)[O-])ccc1NC(=O)NCc1cccnc1	-6	8	-2	16
C/C(=N/NS(=O)(=O)c1ccc(F)cc1)c1ccncc1	11*	-2	0	-8
Cc1ccc(CNC(=S)Nc2ccc(NS(=O)(=O)c3ccc(C)cc3)cc2)cc1	11*	-21	4	11
CC1CCC(NC(=O)CCS(=O)(=O)c2ccc3c(c2)CCN3C(=O)C2CC2)CC1 (stereo not drawn)	10*	13	-3	-17
CCOc1ccc(-n2nnnc2SCC(=O)c2ccccc2)cc1	13*	-6	1	9
N/C(=N\OC(=O)/C=C/c1ccc(Br)cc1)c1ccccn1	10*	-13	2	-3
CCOc1cc(C)c(S(=O)(=O)Nc2ccc(Cl)cn2)cc1C	14*	-4	1	-3
O=C(N/N=C/c1c[nH]c2ccccc12)c1cc(-c2ccccc2)n[nH]1	-3	-21	3	6
CCOc1ccc(NC(=O)Cn2nnc(C(=O)NCc3ccc4c(c3)OCO4)c2N)cc1	13*	-45	9	-28
Cc1ccc2c(c1)c1nnc(SCC(=O)Nc3ccc(N(C)C)cc3)nc1n2CC(=O)O	13*	-2	0	-48
CC(C)(C)c1ccc(/C=C/C(=O)Nc2ccncc2)cc1	13*	-49	10	-25
CN1CCN(C(CNS(=O)(=O)c2ccc(Br)cc2)c2ccc3c(c2)OCO3)CC1 (stereo not drawn)	-2	4	-1	6
Cc1cc(C)c2sc(N(CCCN(C)C)C(=O)c3ccc(S(=O)(=O)N4CCc5ccccc5C4)cc3)nc2c1	33*	-158	29*	-82
COc1cccc(CNC(=O)c2cc3ccccn3n2)c1	-3	1	0	9
SMILES	HTR5A ag ctr	OPRM1-OPRD1 inv	OPRM1-OPRD1 ag	HTR5A inv ag
CC(CNC(=O)c1cc(COc2c(F)cccc2F)on1)Oc1cccnc1 (stereo not drawn)	7	6	-1	27
CCOc1cc(N2CCOCC2)c(OCC)cc1NC(=O)CN1CCC(Cc2ccccc2)CC1	12*	2	0	-32
Cc1cc(=O)oc2c(N)c(O)ccc12	3	15	-3	-9
Cn1c(-c2c(N)n(C3CCCC3)c3nc4ccccc4nc23)nc2ccccc21	-3	-40	7	9
CC(C)N(C(=O)[C@H]1C[C@H](CC(=O)NCCCN(C)C)C(=O)N2CCc3c([nH]c4cc(CCC(=O)N(C)C)ccc34)[C@]12C)C(C)C	2	18	-4	-8
COCCSc1ccccc1C(=O)Nc1cc([N+](=O)[O-])ccc1OC	-3	14	-3	9
Nc1c(Cl)ncnc1NCCc1ccc(O)cc1	6	-6	1	-11
Cc1ccc2nc(C)cc(C(=O)OCC(=O)c3ccc(Cl)c([N+](=O)[O-])c3)c2c1	-9	79*	-19	41*
O=C(CN1C(=O)/C(=C/c2ccccc2)SC1=S)NC1C=CS(=O)(=O)C1 (stereo not drawn)	12*	7	-1	-16
CCOC(=O)C1CCN(c2ccc([N+](=O)[O-])cc2)CC1	13*	14	-3	-1
C(=N/Nc1nc(-c2ccccc2)cc(-c2ccccc2)n1)/c1cccnc1	4	-15	3	14
COc1ccccc1N(CC(=O)NCc1ccco1)S(C)(=O)=O	3	9	-2	-8
O=C(COc1ccc2oc(-c3ccccc3)cc(=O)c2c1)Nc1ccccc1	12*	3	0	-17
Clc1ccc(C2Nc3cccc4cccc(c34)N2)cc1	15*	0	0	3
O=C(COC(=O)c1ccncc1)Nc1ccccc1	12*	3	-1	-4
COc1ccc2c3c(ccc2c1)C(=O)/C(=C/O)CC3	22*	-120	25*	-86
CCN(C(=O)CSc1ncccc1C(=O)OC(C)C)c1cccc(C)c1	11*	5	-1	-13
COC(=O)c1cc2c(s1)CS(=O)C2 (stereo not drawn)	12*	5	-1	7
Cc1ccc(S(=O)(=O)N(CC(=O)Nc2cccnc2)c2cccc(Br)c2)cc1	1	-32	6	3
COC(=O)[C@@]1(Cc2ccc(OC)cc2)[C@H]2c3cc(C(=O)N(C)C)[nH]c3C[C@H]2CN1C(=O)c1ccccc1	14*	19	-3	-9
CC(=O)Nc1ccc(-c2csc(Nc3ccc(Cl)cn3)n2)cc1	11*	-8	2	-28
O=C(NCc1ccco1)c1ccc(C(=O)NCc2ccco2)s1	10*	10	-2	-7
c1ccc(-c2ccc3ccccc3n2)cc1	1	5	-1	-6
Cc1ccc(OCCC(=O)OCC(=O)Nc2ccc3c(c2)OCCO3)cc1	-6	3	0	15
O=C(NCc1cccc(F)c1F)C1CCC(=O)N(C2CC2)C1 (stereo not drawn)	10*	18	-5	4
COc1cc(OC)cc(C(=O)NC(C(=O)N2CCc3ccccc3C2)C(C)C)c1 (stereo not drawn)	-6	9	-2	16
O=C(Nc1ccccc1Cl)NC1(C(=O)NCCCN2CCOCC2)CCCCC1	-1	8	-1	-46
C=CCn1c(N)c(C(=O)OC(C)CC)c2nc3ccccc3nc21 (stereo not drawn)	0	12	-2	-33
Cc1nn(CCC(=O)NNC(=S)Nc2ccc([N+](=O)[O-])cc2)c(C)c1[N+](=O)[O-]	0	24	-4	8
